Test results published in PubChem BioAssay (EPA / NIEHS).
Records with an inconclusive call do not appear. Where a structure was tested more than once in an assay, its records may differ in their call. Activity calls are given as the source filed them. The calls were made as follows: active = hit-call score of the fitted dose curve at least 0.9, where 1 is the maximum; inconclusive = response in the unintended direction; inactive = score below 0.9.

What was measured:
[1] = LTEA_HepaRG_LDH_cytotoxicity: Cytotoxicity Assessment in the Life Technologies and Expression Analysis (LTEA) Assay (AID 2283563);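 as to AC50: LDH activity released into spent culture medium as a marker of cell death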
How it was run: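 Differentiated HepaRG cells in serum-free induction medium, exposed 48 h in duplicate to 8 half-log concentrations up to 100 uM in 0.5% DMSO. Cytotoxicity from LDH measured in spent medium, fit relative to DMSO.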

[2] = ATG_XTT_Cytotoxicity: Cytotoxicity Assessment in the Attagene TRANS-FACTORIAL HepG2 Assay (AID 2283584)
How it was run: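 HepG2 cells transiently transfected with GAL4-UAS multiple reporter units, dosed 24 h; cytotoxicity read by XTT as loss of signal versus DMSO baseline.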

[3] = TOX21_p53_BLA_p2_viability: Viability Assessment in the Tox21 HCT-116 p53 Agonism Beta-lactamase Assay, Phase 2 (AID 2283591);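 also: compound exposure lasted 16 h at 37 °C; actives lower the ATP signal meaning cytotoxicity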
How it was run: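 HCT116 p53-bla cells, 4000/well, dosed after 5 h plating (217-fold dilution of DMSO stocks) and incubated 16 h at 37C. Viability taken as cellular ATP by CellTiter-Glo luminescence after 30 min RT; signal loss marks cytotoxicity.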

[4] = biological target: Cellular tumor antigen p53 (Homo sapiens) (UniProt P04637); assay: TOX21_p53_BLA_p2_ratio: Tox21 HCT-116 p53 Agonism Beta-lactamase Assay, Ratio, Phase 2 (AID 2283592)
Sequence of Cellular tumor antigen p53 (Homo sapiens) (P04637 whole entry, looked up): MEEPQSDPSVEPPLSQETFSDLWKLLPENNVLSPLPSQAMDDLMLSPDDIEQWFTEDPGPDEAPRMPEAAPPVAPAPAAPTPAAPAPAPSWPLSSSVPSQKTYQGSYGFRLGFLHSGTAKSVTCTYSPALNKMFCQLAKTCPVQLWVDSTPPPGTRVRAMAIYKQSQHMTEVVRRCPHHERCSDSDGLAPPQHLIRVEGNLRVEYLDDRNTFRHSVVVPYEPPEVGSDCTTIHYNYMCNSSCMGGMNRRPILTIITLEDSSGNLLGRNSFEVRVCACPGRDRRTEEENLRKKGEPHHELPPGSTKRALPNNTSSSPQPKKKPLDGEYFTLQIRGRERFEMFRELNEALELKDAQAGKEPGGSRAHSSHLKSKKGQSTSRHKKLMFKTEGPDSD
How it was run: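 HCT-116 cells with p53-responsive beta-lactamase reporter, 4000 cells/well, preincubated 5 h, then compound in DMSO (217-fold dilution) for 16 h at 37C. CCF4-AM substrate 2 h at room temperature; 460/530 nm emission ratio fitted upward versus DMSO.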

[5] = biological target: Cellular tumor antigen p53 (Homo sapiens) (UniProt P04637); assay: TOX21_p53_BLA_p3_ratio: Tox21 HCT-116 p53 Agonism Beta-lactamase Assay, Ratio, Phase 3 (AID 2283596)
How it was run: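 HCT116 p53-bla cells (4000/well) given compound in DMSO (217-fold dilution) after 5 h, incubated 16 h at 37C. CCF4-AM substrate 2 h at room temperature; 460/530 nm emission ratio, gain fitted against DMSO.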

[6] = TOX21_p53_BLA_p4_viability: Viability Assessment in the Tox21 HCT-116 p53 Agonism Beta-lactamase Assay, Phase 4 (AID 2283597);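 also: hits lower the luminescence signal meaning cytotoxicity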
How it was run: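 HCT-116 p53-bla cells, 4000/well, dosed after 5 h attachment and incubated 16 h at 37 °C, 5% CO2. Viability from CellTiter-Glo ATP luminescence after 30 min at room temperature, taken after the beta-lactamase read; loss of signal indicates cytotoxicity.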

[7] = biological target: Cellular tumor antigen p53 (Homo sapiens) (UniProt P04637); assay: TOX21_p53_BLA_p5_ratio: Tox21 HCT-116 p53 Agonism Beta-lactamase Assay, Ratio, Phase 5 (AID 2283599)
How it was run: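 HCT-116 p53-bla cells (4000/well) plated 5 h, dosed with compound (217-fold DMSO dilution) for 16 h at 37 C; CCF4-AM substrate 2 h at room temperature. Activity is the 460/530 nm emission ratio (405 nm excitation), fitted in gain-of-signal direction versus DMSO.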

[8] = TOX21_p53_BLA_p5_viability: Viability Assessment in the Tox21 HCT-116 p53 Agonism Beta-lactamase Assay, Phase 5 (AID 2283600)
How it was run: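 HCT-116 p53 beta-lactamase reporter cells, 4000/well, were exposed to compound (pin transfer, 217-fold dilution) for 16 hours at 37C. Cellular ATP was read by CellTiter-Glo luminescence after 30 min at room temperature.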

[9] = Tanguay_ZF_120hpf_MORT_legacy: (Legacy) Oregon State University Tanguay Lab 120 Hour Post-fertilization zebrafish Assay for Mortality (AID 2283633);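 as to AC50: fitted as increase in binary mortality versus DMSO negative control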
How it was run: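 Dechorionated Tropical 5D wild-type zebrafish embryos, one per well from 6 hpf, static exposure in 0.64% DMSO at 28C until 120 hpf. Mortality scored as binary by brightfield microscopy at 24 and 120 hpf.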

[10] = Tanguay_ZF_120hpf_YSE_legacy: (Legacy) Oregon State University Tanguay Lab 120 Hour Post-fertilization zebrafish Assay for Yolk Sac Edema (AID 2283634);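 as to AC50: actives raise the incidence of yolk sac edema above the DMSO baseline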
How it was run: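 Dechorionated Tropical 5D wild-type zebrafish embryos were exposed statically, one per well, from 6 to 120 hpf at 28C in 0.64% DMSO. Yolk sac edema was scored present/absent by brightfield at 120 hpf, and dead embryos were excluded.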

[11] = Tanguay_ZF_120hpf_AXIS_legacy: (Legacy) Oregon State University Tanguay Lab 120 Hour Post-fertilization zebrafish Assay for Body Axis Malformation (AID 2283635);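 as to AC50: potency for an increased fraction of larvae scored with body axis malformation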
How it was run: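 Dechorionated wild-type Tropical 5D zebrafish embryos, one per well, statically exposed from 6 hpf to 120 hpf at 28C in 0.64% DMSO final. Body axis malformation scored present/absent by brightfield microscopy at 120 hpf; dead embryos excluded.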

[12] = Tanguay_ZF_120hpf_EYE_legacy: (Legacy) Oregon State University Tanguay Lab 120 Hour Post-fertilization zebrafish Assay for Eye Malformation (AID 2283636);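 also: binary presence or absence of eye malformation scored by brightfield in 120 hpf larvae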
How it was run: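 Dechorionated Tropical 5D zebrafish embryos, one per well from 6 hpf, static exposure to 120 hpf at 28C, 0.64% DMSO. Eye malformation scored present/absent by brightfield; dead embryos not scored.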

[13] = Tanguay_ZF_120hpf_SNOU_legacy: (Legacy) Oregon State University Tanguay Lab 120 Hour Post-fertilization zebrafish Assay for Snout Malformation (AID 2283637)
How it was run: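 Dechorionated tropical 5D wild-type zebrafish embryos exposed statically from 6 to 120 hpf at 28C, one per well, in 0.64% DMSO. Snout malformation scored as present/absent by brightfield at 120 hpf; dead embryos not scored.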

[14] = Tanguay_ZF_120hpf_JAW_legacy: (Legacy) Oregon State University Tanguay Lab 120 Hour Post-fertilization zebrafish Assay for Jaw Malformation (AID 2283638);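 as to AC50: active means more embryos with jaw malformation than DMSO controls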
How it was run: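 Dechorionated Tropical 5D wild-type zebrafish embryos, one per well, exposed statically from 6 hpf to 120 hpf at 28C in 0.64% DMSO. Jaw malformation was scored by brightfield microscopy as present or absent. It was not scored in dead embryos.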

[15] = Tanguay_ZF_120hpf_OTIC_legacy: (Legacy) Oregon State University Tanguay Lab 120 Hour Post-fertilization zebrafish Assay for Otic Vesicle Malformation (AID 2283639)
How it was run: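 Otic vesicle malformation is read as a yes/no morphology call at 120 hpf. Exposure is static at 28C with 0.64% (vol/vol) DMSO; embryos that die are excluded from non-mortality endpoints.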

[16] = Tanguay_ZF_120hpf_PE_legacy: (Legacy) Oregon State University Tanguay Lab 120 Hour Post-fertilization zebrafish Assay for Pericardial Edema (AID 2283640);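 as to AC50: potency for increased incidence of pericardial edema versus DMSO baseline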
How it was run: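 Tropical 5D wild-type zebrafish embryos were statically exposed until 120 hpf at 28C, with 0.64% DMSO final. Pericardial edema was scored by brightfield as present or absent; endpoints were not scored in dead embryos.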

[17] = Tanguay_ZF_120hpf_BRAI_legacy: (Legacy) Oregon State University Tanguay Lab 120 Hour Post-fertilization zebrafish Assay for Brain Malformation (AID 2283641)
How it was run: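 Tropical 5D wild-type zebrafish embryos exposed statically until 120 hpf at 28C, 0.64% DMSO final, sealed and dark. Brain malformation scored present/absent by brightfield at 120 hpf; dead embryos excluded. Trimethyltin chloride 5uM positive control.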

[18] = Tanguay_ZF_120hpf_SOMI_legacy: (Legacy) Oregon State University Tanguay Lab 120 Hour Post-fertilization zebrafish Assay for Somite Malformation (AID 2283647)
How it was run: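 Dechorionated Tropical 5D wild-type zebrafish embryos, one per well from 6 hpf, statically exposed at 28C to 120 hpf in 0.64% DMSO; somite malformation scored present/absent by brightfield; trimethyltin 5 uM positive control; dead embryos not scored.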

[19] = TOX21_p53_BLA_p3_viability: Viability Assessment in the Tox21 HCT-116 p53 Agonism Beta-lactamase Assay, Phase 3 (AID 2283593);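 also: cells exposed to compound for 16 h before reading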
How it was run: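 HCT116 cells, 4000/well, dosed 5 h after plating by pin transfer (217-fold dilution from DMSO stock) and incubated 16 h at 37C, 5% CO2. Viability read as ATP luminescence with CellTiter-Glo after 30 min at room temperature.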

[20] = biological target: Cellular tumor antigen p53 (Homo sapiens) (UniProt P04637); assay: TOX21_p53_BLA_p4_ratio: Tox21 HCT-116 p53 Agonism Beta-lactamase Assay, Ratio, Phase 4 (AID 2283601)
How it was run: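 HCT-116 p53 beta-lactamase reporter cells (4000/well) preincubated 5 h, then compound (217-fold dilution of DMSO stock) for 16 h at 37C. CCF4-AM substrate added 2 h at room temperature; 460/530 nm emission ratio fitted upward versus DMSO.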

Measured: AC50

CSC(=O)c1c(C(F)F)nc(C(F)(F)F)c(C(=O)SC)c1CC(C)C
active: [1] 78.7 µM
not listed: [19] | [20]
inactive: all other assays above

COc1ccc(-c2ccccc2)cc1NNC(=O)OC(C)C
not listed: [2]
inactive: all other assays above

CC(C)(C)C(=O)C(Oc1ccc(Cl)cc1)n1cncn1 (stereo not drawn)
active: [7] 86 µM | [10] 36.8 µM | [11] 41.3 µM | [13] 34.8 µM | [16] 37.5 µM
not listed: [2] | [9] | [15] | [20]
inactive: all other assays above

C=CCOC(=O)C(C)(C)OC(=O)c1cc(-n2c(=O)cc(C(F)(F)F)n(C)c2=O)ccc1Cl
not listed: [2] | [15] | [18] | [19]
inactive: all other assays above

N#Cc1c[nH]cc1-c1cccc2c1OC(F)(F)O2
active: [4] 7.61 µM | [5] 8.51 µM | [7] 5.39 µM | [20] 6.17 µM | [9] 25.9 µM
not listed: [15]
inactive: all other assays above

CS(=O)(=O)c1ccc(C(=O)C2C(=O)CCCC2=O)c([N+](=O)[O-])c1
not listed: [2]
inactive: all other assays above

CCCN(CC)CC1COC2(CCC(C(C)(C)C)CC2)O1 (stereo not drawn)
not listed: [2] | [5] | [7] | [20]
inactive: all other assays above

CC(C)Oc1cccc(NC(=O)c2ccccc2C(F)(F)F)c1
active: [10] 48.7 µM | [12] 15.5 µM | [13] 50.4 µM | [14] 40.4 µM | [16] 48.1 µM | [17] 38.3 µM
not listed: [2]
inactive: all other assays above

COP(=S)(OC)SCn1nnc2ccccc2c1=O
inactive: [1] | [2] | [3] | [4] | [19] | [5] | [6] | [7] | [8] | [20] | [9] | [10] | [12] | [13] | [14] | [15] | [16] | [17]
active: [4] 73.9 µM | [20] 43.5 µM | [11] 17.3 µM
